Source: PubChem BioAssay (NCI)
The panel holds about 83,000 compounds, 20% with a hit somewhere; the sample as a whole holds those more often.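 Single-concentration screen, 48 h exposure, 96-well plates. Endpoint: percent growth. Below 10 = active.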 Activity calls are given as the source filed them.

These molecules were tested on DU-145 prostate (assay: NCI-60 one-dose screen, 48 h (100 = growth as untreated, 0 = no growth, -100 = all killed)). Conditions: 10 µM unless noted.

Compound	growth
CC(c1ccc(-n2cccn2)cc1)c1cnc(N2CCc3ccc(C(N)=O)cc3C2)s1 (stereo not drawn)	88.2% (inactive)
COc1cc2c(cc1OC)-c1ccc3cc4c(cc3c1N(CCCN1CCCCC1)C2)OCO4	51.1% (inactive)
C[C@@H](C[C@H](CCOCc1cccnc1)c1ccccc1)c1cc2ccccc2o1	98.7% (inactive)
N#Cc1c(N)n2c(nc1=Nc1ccc([N+](=O)[O-])cc1)sc1cc(Cl)ccc12	107% (inactive)
C=C1C(=O)O[C@H]2[C@H]1CC/C(C(=O)NCCCCCCCCNC(=O)/C1=C/CC[C@@]3(C)O[C@H]3[C@H]3OC(=O)C(=C)[C@@H]3CC1)=C\CC[C@@]1(C)O[C@@H]21	84.1% (inactive)
O=C(NCCOCCOCCOCCNC(=O)c1cc2c(o1)C(=O)c1ccccc1C2=O)NC12CC3CC(CC(C3)C1)C2	-96% (active)
CCOc1ccc2nc(-c3cccc(OCC(=O)NC(C)C)c3)nc(Nc3ccc(-c4cn[nH]c4)cc3)c2c1	4.3% (active)
CSc1ncc(C)c(Nc2ccc(Cl)cc2)n1	102% (inactive)
O=C1CCC(N2C(=O)c3cccc(NCCCC4CCN(CCNC(=O)c5cc6c(o5)C(=O)c5ccccc5C6=O)CC4)c3C2=O)C(=O)N1 (stereo not drawn)	-94.9% (active)
CCOC(=O)C1C(=O)C=C(c2cnccn2)CC1c1ccc(OC)c(OC)c1 (stereo not drawn)	105% (inactive)
OC(CBr)c1ccnc2ccccc12 (stereo not drawn)	109% (inactive)
O=C1N(c2ccccc2)C(=S)N[C@]12[C@H](c1ccccc1)C1CCCN1[C@]21C(=O)NC2C=CC(Cl)=C[C@H]21 (stereo partly drawn)	103% (inactive)
CC(C)n1nc(C#Cc2cccc(O)c2)c2c(N)ncnc21	-6.9% (active)
COc1cc2c(=O)n(CCCn3ccnc3)c3c4cc5c(cc4ccc3c2cc1OC)OCO5	15.2% (inactive)
O=C(/C=C/C12c3ccccc3C(c3ccccc31)C1C(=O)N(c3ccccc3)C(=O)C12)c1ccccc1 (stereo not drawn)	5.98% (active)
O=C(CC12CC3CC(CC(C3)C1)C2)NCCOCCOCCOCCNC(=O)c1cc2c(o1)C(=O)c1ccccc1C2=O	-95.6% (active)
O=C1Nc2ccccc2/C1=N/N=C/c1ccc(OC2OC(CO)C(O)C(O)C2O)cc1 (stereo not drawn)	114% (inactive)
CC(=[N-])N1CCC[C@@H](Nc2c3ccccc3nc3ccccc23)C1.[Cl][Pt].[NH-]CCC[NH-]	5.94% (active)
O=C1Nc2ccccc2/C1=N/N=C/c1c[nH]c2ccccc12	58.3% (inactive)
CNC1(C#N)CCN(Cc2ccccc2)CC1	113% (inactive)

Compound	growth
COc1cc2c(cc1OC)-c1ccc3cc4c(cc3c1N(CCCn1ccnc1)C2)OCO4	39.6% (inactive)
NC(=O)c1c(NC(=O)c2ccccn2)sc2c1CCC(=O)C2	91.5% (inactive)
NC(N)=N/N=C/c1ccc(Br)cc1	80% (inactive)
CCNCCNc1cc(C2CCCC2)c(C#N)c2nc3ccccc3n12	28% (inactive)
CS(=O)(=O)c1ccc(-c2[nH]c3ccc(F)cc3c2/C=N/O)cc1	97.2% (inactive)
N=C(N)c1ccc(-c2ccc(-c3ccc(Cl)cc3Cl)o2)cc1	-17.9% (active)
CC(=O)C(C(C)=O)c1nc2sc3cc(Cl)ccc3n2c(=N)c1C#N	97.4% (inactive)
Cc1ccc(/C=C(\C#N)n2nnc3cc(Cl)c(Cl)cc32)cc1	3.78% (active)
O=S(=O)(NCCNc1cc(-c2c(-c3cccc(O)c3)nc3sccn23)ccn1)c1ccc(Br)cc1	57.9% (inactive)
COc1ccc(/C(C)=N/NS(=O)(=O)c2ccc(C)cc2)cc1OC	118% (inactive)
C=C(Cl)COC(=O)C(C)(C)O	102% (inactive)
CCc1c(C(=O)N[C@@H]2c3cc(Cl)ccc3CC[C@@H]2O)[nH]c(C)c1C(C)=O	94.5% (inactive)
COc1cc2nc(Nc3ccc(F)cc3)nc(N)c2cc1OC	93.5% (inactive)
c1ccc2c(c1)nc(-n1ccnc1)c1nc3ccccc3n12	76.9% (inactive)
COC(=O)/C(=C\c1ccc(OC)cc1)C(=O)N1c2ccccc2Sc2ccccc21	78.5% (inactive)
CN1CCN(c2ccc(Nc3ncc(Cl)c(NC[C@@H]4CCCO4)n3)cc2)CC1	23% (inactive)
O=C(NC1CCOCC1)c1ccc2c(c1)CN(c1ncc(Cc3cccc(-n4cccn4)c3)s1)CC2	88.2% (inactive)
[2H]c1nc(Nc2ncc(F)c(-c3cc(F)c4nc(C)n(C(C)C)c4c3)n2)c([2H])c([2H])c1CN1CCN(C([2H])([2H])C([2H])([2H])[2H])CC1	66.2% (inactive)
COc1ccc(C2CC(c3cnccn3)=NN2)cc1OC (stereo not drawn)	104% (inactive)

The molecules below were run on K-562 leukemia in the same assay as above. Conditions: 10 µM unless noted.

Compound	growth
CC(c1ccc(-n2cccn2)cc1)c1cnc(N2CCc3ccc(C(N)=O)cc3C2)s1 (stereo not drawn)	30.4% (inactive)
COc1cc2c(cc1OC)-c1ccc3cc4c(cc3c1N(CCCN1CCCCC1)C2)OCO4	16.9% (inactive)
C[C@@H](C[C@H](CCOCc1cccnc1)c1ccccc1)c1cc2ccccc2o1	81.5% (inactive)
N#Cc1c(N)n2c(nc1=Nc1ccc([N+](=O)[O-])cc1)sc1cc(Cl)ccc12	74.4% (inactive)
C=C1C(=O)O[C@H]2[C@H]1CC/C(C(=O)NCCCCCCCCNC(=O)/C1=C/CC[C@@]3(C)O[C@H]3[C@H]3OC(=O)C(=C)[C@@H]3CC1)=C\CC[C@@]1(C)O[C@@H]21	18.3% (inactive)
O=C(NCCOCCOCCOCCNC(=O)c1cc2c(o1)C(=O)c1ccccc1C2=O)NC12CC3CC(CC(C3)C1)C2	7.09% (active)
CCOc1ccc2nc(-c3cccc(OCC(=O)NC(C)C)c3)nc(Nc3ccc(-c4cn[nH]c4)cc3)c2c1	-17.1% (active)
CSc1ncc(C)c(Nc2ccc(Cl)cc2)n1	94% (inactive)
O=C1CCC(N2C(=O)c3cccc(NCCCC4CCN(CCNC(=O)c5cc6c(o5)C(=O)c5ccccc5C6=O)CC4)c3C2=O)C(=O)N1 (stereo not drawn)	2.99% (active)
CCOC(=O)C1C(=O)C=C(c2cnccn2)CC1c1ccc(OC)c(OC)c1 (stereo not drawn)	81.3% (inactive)
OC(CBr)c1ccnc2ccccc12 (stereo not drawn)	92% (inactive)
O=C1N(c2ccccc2)C(=S)N[C@]12[C@H](c1ccccc1)C1CCCN1[C@]21C(=O)NC2C=CC(Cl)=C[C@H]21 (stereo partly drawn)	81.5% (inactive)
CC(C)n1nc(C#Cc2cccc(O)c2)c2c(N)ncnc21	-23% (active)
COc1cc2c(=O)n(CCCn3ccnc3)c3c4cc5c(cc4ccc3c2cc1OC)OCO5	24% (inactive)
O=C(/C=C/C12c3ccccc3C(c3ccccc31)C1C(=O)N(c3ccccc3)C(=O)C12)c1ccccc1 (stereo not drawn)	14.5% (inactive)
O=C(CC12CC3CC(CC(C3)C1)C2)NCCOCCOCCOCCNC(=O)c1cc2c(o1)C(=O)c1ccccc1C2=O	2.13% (active)
O=C1Nc2ccccc2/C1=N/N=C/c1ccc(OC2OC(CO)C(O)C(O)C2O)cc1 (stereo not drawn)	98.3% (inactive)
CC(=[N-])N1CCC[C@@H](Nc2c3ccccc3nc3ccccc23)C1.[Cl][Pt].[NH-]CCC[NH-]	19.2% (inactive)
O=C1Nc2ccccc2/C1=N/N=C/c1c[nH]c2ccccc12	80.2% (inactive)
CNC1(C#N)CCN(Cc2ccccc2)CC1	104% (inactive)

Compound	growth
COc1cc2c(cc1OC)-c1ccc3cc4c(cc3c1N(CCCn1ccnc1)C2)OCO4	20.4% (inactive)
NC(=O)c1c(NC(=O)c2ccccn2)sc2c1CCC(=O)C2	10.1% (inactive)
NC(N)=N/N=C/c1ccc(Br)cc1	4.4% (active)
CCNCCNc1cc(C2CCCC2)c(C#N)c2nc3ccccc3n12	-28.3% (active)
CS(=O)(=O)c1ccc(-c2[nH]c3ccc(F)cc3c2/C=N/O)cc1	89.4% (inactive)
N=C(N)c1ccc(-c2ccc(-c3ccc(Cl)cc3Cl)o2)cc1	-12.9% (active)
CC(=O)C(C(C)=O)c1nc2sc3cc(Cl)ccc3n2c(=N)c1C#N	85.2% (inactive)
Cc1ccc(/C=C(\C#N)n2nnc3cc(Cl)c(Cl)cc32)cc1	6.41% (active)
O=S(=O)(NCCNc1cc(-c2c(-c3cccc(O)c3)nc3sccn23)ccn1)c1ccc(Br)cc1	34.5% (inactive)
COc1ccc(/C(C)=N/NS(=O)(=O)c2ccc(C)cc2)cc1OC	111% (inactive)
C=C(Cl)COC(=O)C(C)(C)O	93.7% (inactive)
CCc1c(C(=O)N[C@@H]2c3cc(Cl)ccc3CC[C@@H]2O)[nH]c(C)c1C(C)=O	69.7% (inactive)
COc1cc2nc(Nc3ccc(F)cc3)nc(N)c2cc1OC	77.8% (inactive)
c1ccc2c(c1)nc(-n1ccnc1)c1nc3ccccc3n12	88.1% (inactive)
COC(=O)/C(=C\c1ccc(OC)cc1)C(=O)N1c2ccccc2Sc2ccccc21	11.1% (inactive)
CN1CCN(c2ccc(Nc3ncc(Cl)c(NC[C@@H]4CCCO4)n3)cc2)CC1	27.2% (inactive)
O=C(NC1CCOCC1)c1ccc2c(c1)CN(c1ncc(Cc3cccc(-n4cccn4)c3)s1)CC2	58.7% (inactive)
[2H]c1nc(Nc2ncc(F)c(-c3cc(F)c4nc(C)n(C(C)C)c4c3)n2)c([2H])c([2H])c1CN1CCN(C([2H])([2H])C([2H])([2H])[2H])CC1	49.6% (inactive)
COc1ccc(C2CC(c3cnccn3)=NN2)cc1OC (stereo not drawn)	60.9% (inactive)
